“And” between values parts separate entries of the source, which are not always exact repeats. Identical values can stand only once. Inconclusive results are not listed. Some compounds were tested as several samples or in several runs, with calls that do not always agree. The source made the active and inactive calls. Unless noted, calls come from the whole dose curve; as a rule, active = well fitted curve in the direction sought with a large enough effect; inconclusive = small, poorly fitted or top-dose-only effect, or another doubt; inactive = no such curve, though single readings can be large; an effect the other way counts as inactive or inconclusive.
What was measured:
[1] = Cell Viability - NIH 3T3 (AID 541); settings: NIH 3T3 cell viability, qHTS; activity change, negative = cytotoxicity: at 92.2 µM (top of the series); note: nearly all actives have a fitted effect of over 25% in size; note: potency is the fitted concentration of half-maximal effect;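 for activity change, negative = cytotoxicity: plate controls were DMSO alone for no effect and tamoxifen positive control for full effect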
In short: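 Mouse NIH 3T3 fibroblasts, 1000 cells/well, rested 5 hr at 37 °C, then exposed to compound for 40 hr at 37 °C in complete medium. Viability read as intracellular ATP by CellTiter-Glo luminescence; AC50 from Hill-equation fits of concentration-response data.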

[2] = qHTS assay to identify small molecules that stimulate interleukin-8 (IL-8) secretion (AID 651758; active = well fitted activation curve with a large enough effect in the signal ratio; the % refers to the signal ratio; note: potency is the fitted concentration of half-maximal effect; for activation: 0% is about no effect)
In short: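 Secreted IL-8 measured by TR-FRET sandwich (cryptate and XL665 antibodies) from THP-1 cells exposed to compound overnight (16 hrs, 37 C).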

[3] = target: Mitogen-activated protein kinase 10 (Mus musculus) (UniProt Q61831); experiment: JNK3 AlphaScreen Assay (AID 530; active = well fitted curve in either direction with a large enough effect, not every such curve was filed as active;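 note: kinase came from lysate of stimulated human HepG2 cells; signal reports phosphorylation of biotinylated GST-cJun 1-79 at Ser73 with 10 µM ATP; % is set by controls: 0 for no effect and ±100 for the full control effect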)
In short: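 Compound titrations were preincubated 15 minutes at room temperature with substrate, antibody and pre-activated JNK3-containing HepG2 lysate. Reactions were started with 10 uM ATP and stopped with EDTA-containing bead buffer for AlphaScreen detection.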

[4] = MultiTox-Fluor Cytotoxicity Assay - LYMP1-002 - Live Cells (AID 955); note: % is set by controls: 0 for no effect and ±100 for the full control effect
In short: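 Human lymphoblastoid LYMP1-002 cells, 2500/well, treated 16 h at 37 C in complete medium. Live-cell protease activity via GF-AFC fluorescence (Ex/Em 405/510) after 60 min reagent incubation; AC50 from Hill fits.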

[5] = Cell Viability - LYMP2-011 (AID 969);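 note: cells exposed to compound for 24 hours; nearly all actives have a fitted effect of over 60% in size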; note: potency is the fitted concentration of half-maximal effect;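 for viability change, negative = cytotoxic: 0% = DMSO only and full inhibition = 92 µM tetraoctylammonium bromide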
In short: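 2500 cells/well in complete medium, compound-treated 24 h at 37 C. Viability read as intracellular ATP by CellTiter-Glo luminescence after 30 min at room temperature. AC50 from Hill fits of qHTS concentration-response data.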

[6] = Cell Viability - LYMP2-023 (AID 975);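 note: cells exposed to compound for 24 hours at 37 °C; nearly all actives have a fitted effect of over 55% in size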; note: potency is the fitted concentration of half-maximal effect;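 for activity change, negative = cytotoxicity: cellular ATP measured by luciferase luminescence as viability proxy; plate controls were DMSO only for no effect and 92 µM tetraoctylammonium bromide control for full effect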
In short: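 LYMP2-023 human lymphoblastoid cells, 2500/well, preincubated 5 hr at 37 C, then compound-treated 24 hr at 37 C in complete medium. CellTiter-Glo luminescence (ATP) after 30 min at room temperature; AC50 from Hill-equation fits; tetraoctylammonium bromide positive control.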

[7] = target: Estrogen receptor (Homo sapiens) (UniProt P03372); experiment: qHTS assay for small molecule agonists of estrogen receptor alpha signaling (AID 588514; calls by dose curve;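 note: 0% = vehicle only and 100% = reference agonist; nearly all actives have a fitted effect of over 70% in size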)
Sequence of Estrogen receptor (Homo sapiens) (P03372 whole entry, looked up): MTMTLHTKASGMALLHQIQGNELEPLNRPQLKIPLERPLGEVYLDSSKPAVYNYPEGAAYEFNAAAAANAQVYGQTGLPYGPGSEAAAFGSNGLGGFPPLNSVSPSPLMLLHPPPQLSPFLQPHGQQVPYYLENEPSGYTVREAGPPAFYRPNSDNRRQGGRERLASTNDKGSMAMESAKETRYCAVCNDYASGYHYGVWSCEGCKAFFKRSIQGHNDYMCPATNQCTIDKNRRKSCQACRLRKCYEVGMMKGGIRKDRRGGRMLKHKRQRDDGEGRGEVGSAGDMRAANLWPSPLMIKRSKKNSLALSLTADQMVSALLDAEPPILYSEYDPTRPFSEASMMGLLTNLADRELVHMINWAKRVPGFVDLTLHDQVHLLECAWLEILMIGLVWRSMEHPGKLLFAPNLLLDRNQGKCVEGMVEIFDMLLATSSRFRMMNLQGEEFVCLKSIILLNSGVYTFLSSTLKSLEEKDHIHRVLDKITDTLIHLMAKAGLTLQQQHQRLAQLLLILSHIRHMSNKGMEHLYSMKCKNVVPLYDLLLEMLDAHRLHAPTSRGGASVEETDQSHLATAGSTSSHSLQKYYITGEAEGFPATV
In short: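 ER-alpha-UAS-bla GripTite HEK293 cells, 5000/well in 2% charcoal/dextran-stripped FBS medium, treated with compound titrations 18 h at 37 C. CCF4 beta-lactamase read by fluorescence after 2 h RT; normalised to 20 nM 17-beta-estradiol (100%) and DMSO (0%), Hill fit for EC50 and efficacy.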

[8] = target: Glucocorticoid receptor (Homo sapiens) (UniProt P04150); experiment: qHTS assay for small molecule agonists of glucocorticoid receptor signaling (AID 588532; active = well fitted curve in the direction sought with a large enough effect in the signal ratio, with a control signal flat; the % refers to the signal ratio;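 note: 100% = dexamethasone at 0.1 µM and 0% = DMSO only wells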); settings: HeLa MMTV-bla, beta-lactamase ratio, agonist, 18 h; stronger effect = higher value; percent of dexamethasone control, DMSO zero
Sequence of Glucocorticoid receptor (Homo sapiens) (P04150 whole entry, looked up): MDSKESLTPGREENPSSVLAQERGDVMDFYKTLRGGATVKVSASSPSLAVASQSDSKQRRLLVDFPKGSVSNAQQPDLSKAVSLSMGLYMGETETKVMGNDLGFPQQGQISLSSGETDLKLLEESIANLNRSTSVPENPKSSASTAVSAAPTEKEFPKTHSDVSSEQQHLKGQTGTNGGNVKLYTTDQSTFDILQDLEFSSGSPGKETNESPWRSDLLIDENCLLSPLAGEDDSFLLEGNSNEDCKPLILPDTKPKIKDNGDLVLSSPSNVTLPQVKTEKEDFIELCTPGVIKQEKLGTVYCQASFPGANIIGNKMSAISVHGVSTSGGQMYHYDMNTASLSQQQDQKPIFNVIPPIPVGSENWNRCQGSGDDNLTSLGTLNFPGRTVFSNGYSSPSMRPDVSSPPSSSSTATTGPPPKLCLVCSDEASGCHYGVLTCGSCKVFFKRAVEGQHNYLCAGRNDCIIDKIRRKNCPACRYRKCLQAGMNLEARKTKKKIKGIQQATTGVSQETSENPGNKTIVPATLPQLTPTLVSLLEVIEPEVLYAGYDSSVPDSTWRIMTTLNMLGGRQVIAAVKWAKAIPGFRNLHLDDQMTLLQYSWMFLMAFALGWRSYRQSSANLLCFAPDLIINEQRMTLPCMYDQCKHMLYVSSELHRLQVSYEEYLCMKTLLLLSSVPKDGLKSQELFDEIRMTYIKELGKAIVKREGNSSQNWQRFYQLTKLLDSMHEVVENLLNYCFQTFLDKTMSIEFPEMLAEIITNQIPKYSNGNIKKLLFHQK
In short: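 Quantitative HTS using CellSensor MMTV-bla HeLa cells in charcoal/dextran-treated serum; compounds tested up to 92 uM. After 18 h at 37 C, CCF4 dye reported reporter induction.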

[9] = target: Glucocorticoid receptor (Homo sapiens) (UniProt P04150); experiment: qHTS assay for small molecule antagonists of glucocorticoid receptor signaling (AID 588533; active = well fitted inhibition curve with a large enough effect in the signal ratio, with a control signal flat, not every such curve was filed as active; the % refers to the signal ratio;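 note: cells stimulated with 2 nM dexamethasone as agonist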; note: potency is the fitted concentration of half-maximal effect)
In short: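 Antagonist-mode qHTS: compound titrations added to GRE-bla HeLa cells, then dexamethasone 2 nM final; 18 h, 37 C. CCF4 FRET fluorescence normalized to dexamethasone and DMSO; IC50 from Hill fit.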

[10] = target: Vitamin D3 receptor (Homo sapiens) (UniProt P11473); experiment: qHTS assay for small molecule antagonists of vitamin D receptor signaling (AID 588541; calls by dose curve; note: potency is the fitted concentration of half-maximal effect)
Sequence of Vitamin D3 receptor (Homo sapiens) (P11473 whole entry, looked up): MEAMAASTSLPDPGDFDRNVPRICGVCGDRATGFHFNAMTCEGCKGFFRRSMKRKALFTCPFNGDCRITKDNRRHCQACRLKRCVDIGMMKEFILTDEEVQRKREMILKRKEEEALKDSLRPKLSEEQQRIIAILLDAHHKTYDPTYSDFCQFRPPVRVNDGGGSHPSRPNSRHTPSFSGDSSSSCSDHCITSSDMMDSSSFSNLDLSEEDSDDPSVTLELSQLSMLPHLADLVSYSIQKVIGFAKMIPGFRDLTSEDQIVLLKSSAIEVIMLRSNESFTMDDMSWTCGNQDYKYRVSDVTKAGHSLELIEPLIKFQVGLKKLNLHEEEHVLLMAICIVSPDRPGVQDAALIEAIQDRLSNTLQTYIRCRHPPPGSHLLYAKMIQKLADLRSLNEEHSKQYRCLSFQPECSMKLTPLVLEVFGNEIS
In short: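 Antagonist-mode beta-lactamase reporter assay: HEK293T VDR-UAS-bla cells were exposed to titrated compound alongside 1-alpha,25-dihydroxyvitamin D3 at 3 nM final for 16 h. Values were normalized to the 50 nM agonist control and DMSO basal, with IC50 and efficacy from Hill equation fits.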

[11] = Cell Viability - LYMP2-013 (AID 970); note: nearly all actives have a fitted effect of over 55% in size; note: potency is the fitted concentration of half-maximal effect
In short: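 Human lymphoblastoid LYMP2-013 cells, 2500/well, treated 24 h at 37 C in complete medium; viability as intracellular ATP by CellTiter-Glo luminescence after 30 min. AC50 from Hill fits of qHTS concentration-response.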

[12] = target: Retinoic acid receptor RXR-alpha (Homo sapiens) (UniProt P19793); experiment: qHTS assay for small molecule agonists of retinoid X receptor alpha signaling (AID 588544; calls by dose curve;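 note: 0% = DMSO basal wells and 100% = reference agonist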)
Sequence of Retinoic acid receptor RXR-alpha (Homo sapiens) (P19793 whole entry, looked up): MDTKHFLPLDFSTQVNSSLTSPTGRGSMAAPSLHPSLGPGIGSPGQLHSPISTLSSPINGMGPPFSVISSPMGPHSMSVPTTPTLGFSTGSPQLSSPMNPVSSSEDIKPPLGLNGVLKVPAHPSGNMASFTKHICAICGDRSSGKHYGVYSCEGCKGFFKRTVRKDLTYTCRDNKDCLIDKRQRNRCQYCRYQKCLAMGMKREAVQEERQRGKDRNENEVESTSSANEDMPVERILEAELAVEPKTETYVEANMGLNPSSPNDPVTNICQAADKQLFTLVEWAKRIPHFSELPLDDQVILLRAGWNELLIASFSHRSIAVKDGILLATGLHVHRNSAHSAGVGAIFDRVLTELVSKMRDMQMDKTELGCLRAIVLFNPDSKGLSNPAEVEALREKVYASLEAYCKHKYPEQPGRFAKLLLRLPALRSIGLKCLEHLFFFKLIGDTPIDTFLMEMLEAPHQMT

[13] = target: Bile acid receptor (Homo sapiens) (UniProt Q96RI1); experiment: qHTS assay for small molecule antagonists of farnesoid X receptor signaling (AID 588526; calls by dose curve; note: % is set by controls: 0 for no effect and ±100 for the full control effect)
Sequence of Bile acid receptor (Homo sapiens) (Q96RI1 whole entry, looked up): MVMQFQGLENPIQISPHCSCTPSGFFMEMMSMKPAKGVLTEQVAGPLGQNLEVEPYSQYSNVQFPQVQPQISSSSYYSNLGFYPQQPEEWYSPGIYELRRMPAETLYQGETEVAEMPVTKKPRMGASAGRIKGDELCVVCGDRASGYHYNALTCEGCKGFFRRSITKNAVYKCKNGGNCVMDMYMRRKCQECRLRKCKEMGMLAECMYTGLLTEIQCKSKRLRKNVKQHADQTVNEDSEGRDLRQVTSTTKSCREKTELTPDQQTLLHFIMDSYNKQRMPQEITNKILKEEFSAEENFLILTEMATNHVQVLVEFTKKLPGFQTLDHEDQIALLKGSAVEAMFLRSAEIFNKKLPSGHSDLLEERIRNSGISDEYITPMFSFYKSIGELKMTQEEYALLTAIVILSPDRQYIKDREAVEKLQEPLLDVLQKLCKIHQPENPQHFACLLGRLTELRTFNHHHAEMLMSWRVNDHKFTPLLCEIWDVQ
In short: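 Beta-lactamase reporter antagonist mode: HEK293T FXR-UAS-bla cells, titrated compound, CDCA stimulation, 16 h 37 C, CCF4 dye 2 h RT. Data normalized to CDCA 50 uM and DMSO; Hill-fit IC50.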

[14] = qHTS assay for small molecule antagonists of peroxisome proliferator-activated receptor delta signaling (AID 588535); settings: HEK293T PPARd-UAS-bla, beta-lactamase FRET ratio, 18 h; 460 nm channel;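 note: cells co-treated with a PPAR-delta agonist as stimulator during compound exposure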
In short: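 HEK293T PPAR-delta-UAS-bla cells, 4000/well, 2% charcoal/dextran FBS; 5 h 37 C; cpd titration; 18 h 37 C; CCF4 2 h RT; FI 460/530 nm; Hill fit → IC50, efficacy.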

[15] = Cell Viability - LYMP2-019 (AID 973); note: nearly all actives have a fitted effect of over 55% in size; note: potency is the fitted concentration of half-maximal effect;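 for activity change, negative = cytotoxicity: 0% = DMSO alone and full effect = 92 µM tetraoctylammonium bromide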
In short: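 Human lymphoblastoid LYMP2-019 cells (2500/well) preincubated 5 h at 37 C, then treated 24 h at 37 C in complete medium. Viability by CellTiter-Glo ATP luminescence after 30 min at room temperature; AC50 from Hill fits.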

[16] = Cell Viability - LYMP2-007 (AID 979);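 note: cells exposed to compound for 24 h before reading; nearly all actives have a fitted effect of over 60% in size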; note: potency is the fitted concentration of half-maximal effect;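 for activity change, negative = cytotoxicity: 0% = DMSO only and the negative end = 92 µM tetraoctylammonium bromide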
In short: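 Human lymphoblastoid LYMP2-007 cells (2500/well) preincubated 5 h at 37 C, then treated 24 h at 37 C in complete medium. Viability by CellTiter-Glo ATP luminescence after 30 min at room temperature; AC50 from Hill fits.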

[17] = Cell Viability - LYMP2-012 (AID 982);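 note: cellular ATP by luciferase luminescence where a drop means cytotoxicity; cells exposed to compound for one day before reading; nearly all actives have a fitted effect of over 55% in size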; note: potency is the fitted concentration of half-maximal effect;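 for activity change, negative = cytotoxicity: 0% = DMSO only and full loss = 92 µM tetraoctylammonium bromide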
[18] = Cell Viability - LYMP2-024 (AID 988); note: nearly all actives have a fitted effect of over 60% in size; note: potency is the fitted concentration of half-maximal effect;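 for activity change, negative = cytotoxicity: plate controls were DMSO only for no effect and 92 µM tetraoctylammonium bromide for full effect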
In short: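 Human lymphoblastoid LYMP2-024 cells (2500/well) rested 5 hr, then treated with compound for 24 hr at 37 C in complete medium. Viability was measured as intracellular ATP by CellTiter-Glo luminescence. AC50 values came from Hill-equation fits.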

[19] = target: Peroxisome proliferator-activated receptor gamma (Homo sapiens) (UniProt P37231); experiment: qHTS assay for small molecule antagonists of peroxisome proliferator-activated receptor gamma signaling (AID 588537; active = well fitted inhibition curve with a large enough effect in the signal ratio, with a control signal flat, not every such curve was filed as active; the % refers to the signal ratio; note: potency is the fitted concentration of half-maximal effect)
Sequence of Peroxisome proliferator-activated receptor gamma (Homo sapiens) (P37231 whole entry, looked up): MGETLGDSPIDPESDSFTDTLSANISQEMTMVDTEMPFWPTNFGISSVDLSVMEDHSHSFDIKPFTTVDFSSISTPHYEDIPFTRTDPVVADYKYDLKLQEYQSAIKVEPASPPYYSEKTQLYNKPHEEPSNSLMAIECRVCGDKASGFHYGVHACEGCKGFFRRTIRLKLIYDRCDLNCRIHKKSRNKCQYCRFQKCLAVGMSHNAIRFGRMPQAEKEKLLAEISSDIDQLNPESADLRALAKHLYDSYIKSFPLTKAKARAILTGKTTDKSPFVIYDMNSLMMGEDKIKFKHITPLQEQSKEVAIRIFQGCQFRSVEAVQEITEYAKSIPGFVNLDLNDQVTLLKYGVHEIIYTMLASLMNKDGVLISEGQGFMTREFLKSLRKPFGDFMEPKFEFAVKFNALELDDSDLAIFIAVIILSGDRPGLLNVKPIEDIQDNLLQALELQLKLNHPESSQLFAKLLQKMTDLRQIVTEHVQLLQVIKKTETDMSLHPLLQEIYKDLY
In short: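 Antagonist mode, beta-lactamase reporter in HEK293; charcoal/dextran FBS 1%; 3000 cells/well, 37 C 6-6.5 h; cpd titration + rosiglitazone 50 nM final, 16 h 37 C; CCF4, 2 h RT; 460/530 nm; Hill fit → IC50, efficacy.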

[20] = Cell Viability - SH-SY5Y (AID 544); settings: SH-SY5Y neuroblastoma cell viability; viability change, negative = cytotoxic: at 92.2 µM (top of the series); note: nearly all actives have a fitted effect of over 55% in size; note: potency is the fitted concentration of half-maximal effect;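 for viability change, negative = cytotoxic: 0% = DMSO alone and -100% = 100 µM tamoxifen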
In short: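 SH-SY5Y human neuroblastoma cells (1500/well) incubated 5 h, then compound-treated 40 h at 37 °C in complete medium. Viability read as intracellular ATP by CellTiter-Glo luminescence after 20 min; AC50 from Hill-equation fits of qHTS concentration-response.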

CCN(CC)c1ccc(N)cc1
active: activity change, negative = cytotoxicity [1] -96.6% | Potency [2] 37.6 µM

Clc1nc2ccccc2nc1Cl
inactive: Potency [3] | outcome [4] | Potency [5] | Potency [6] | Potency [7] | activation [8] 3.19% | Potency [9] | Potency [10]

Oc1cc2c(cc1O)[C@H]1c3ccc(O)c(O)c3OC[C@@]1(O)C2
inactive: Potency [7] | activation [8] 0.204% | Potency [12]
active: activity change, negative = cytotoxicity [1] -89.3% | Potency [5] 39.8 µM | Potency [11] 31.6 µM | Potency [6] 50.1 µM

Cc1c(C(=O)O)c(O)cc2c1C(=O)c1c(O)c([C@H]3O[C@H](CO)[C@@H](O)[C@H](O)[C@H]3O)c(O)c(O)c1C2=O
28.9%: max response [14]
inactive: Potency [7] | Potency [13] | Potency [9] | Potency [10]

C=CC(=O)OCCCCCCOC(=O)C=C
inactive: Potency [3] | Potency [13] | Potency [19]
active: Potency [1] 7.94 µM | Potency [5] 39.8 µM | Potency [11] 39.8 µM | Potency [15] 50.1 µM | Potency [6] 39.8 µM | Potency [16] 39.8 µM | Potency [17] 39.8 µM | Potency [18] 31.6 µM
31.6 µM (active) and inactive: Potency [10]
35%: max response [14]
39.8 µM (active) and inactive: Potency [9]

c1ccc(Nc2cccc3ccccc23)cc1
27.2% and -10.4%: max response [14]
inactive: outcome [4] | Potency [5] | Potency [17] | Potency [12]

Oc1cc(Cl)cc(Cl)c1Cl
inactive: Potency [3] | outcome [4] | Potency [5] | Potency [11] | Potency [15] | Potency [17] | Potency [7]

Nc1ccc(N)c(Cl)c1
active: viability change, negative = cytotoxic [20] -99%
-6.58%: max response [14]
inactive: Potency [3] | Potency [11] | Potency [15] | Potency [6] | Potency [16] | Potency [17] | Potency [7] | Potency [10]

CC(=O)CC(=O)Nc1ccccc1
inactive: Potency [3] | Potency [20] | Potency [6] | Potency [16] | Potency [17] | Potency [13] | Potency [9] | Potency [19] | Potency [2]
18.5%: max response [14]

CN(C)c1ccc(C(=N)c2ccc(N(C)C)cc2)cc1
inactive: Potency [3] | activation [8] 2.53% | Potency [9] | Potency [10]
active: Potency [19] 14.1 µM | Potency [2] 66.8 µM

O=[N+]([O-])c1cc(Cl)c(Cl)c(Cl)c1Cl
inactive: Potency [3] | Potency [17]
8.11%: max response [14]
active: Potency [20] 31.6 µM

NC(=O)Nc1nc2ccccc2[nH]1
inactive: Potency [3] | outcome [4] | Potency [11] | Potency [17] | Potency [7] | Potency [13] | Potency [10] | Potency [12]
-10.2%: max response [14]

O=Nc1ccc(Nc2ccccc2)cc1
inactive: Potency [3]

CCCCC(CC)COP(=O)(OCC(CC)CCCC)OCC(CC)CCCC (configuration not stated)
38.7%: max response [14]
inactive: Potency [3] | outcome [4] | Potency [5] | Potency [11] | Potency [15] | Potency [16] | Potency [17] | activation [8] -3.34% | Potency [9] | Potency [19] | Potency [12]

Cc1cc2nc(N)sc2cc1C
inactive: Potency [20] | outcome [4] | Potency [11] | Potency [6] | Potency [16] | Potency [17] | Potency [18] | Potency [13] | activation [8] -1.47% | Potency [19] | Potency [10] | Potency [12]

From PubChem BioAssay (NCATS)
